Source: PubChem (National Center for Advancing Translational Sciences (NCATS))
Most compounds without a hit are left out; they make up all but 1.2% or so of the library.
L3MBTL1 block – L3MBTL1 (human) inhibition; Q9Y468; AlphaScreen L3MBTL1–H3K9me1 peptide binding; Potency, µM (highest dose often 57.1 µM), hits mostly inhibitors; hit rate 0.66% among 230,000; AID 485360; further: nearly all actives have a fitted effect of over 60% in size
Target sequence (Q9Y468 whole entry, looked up): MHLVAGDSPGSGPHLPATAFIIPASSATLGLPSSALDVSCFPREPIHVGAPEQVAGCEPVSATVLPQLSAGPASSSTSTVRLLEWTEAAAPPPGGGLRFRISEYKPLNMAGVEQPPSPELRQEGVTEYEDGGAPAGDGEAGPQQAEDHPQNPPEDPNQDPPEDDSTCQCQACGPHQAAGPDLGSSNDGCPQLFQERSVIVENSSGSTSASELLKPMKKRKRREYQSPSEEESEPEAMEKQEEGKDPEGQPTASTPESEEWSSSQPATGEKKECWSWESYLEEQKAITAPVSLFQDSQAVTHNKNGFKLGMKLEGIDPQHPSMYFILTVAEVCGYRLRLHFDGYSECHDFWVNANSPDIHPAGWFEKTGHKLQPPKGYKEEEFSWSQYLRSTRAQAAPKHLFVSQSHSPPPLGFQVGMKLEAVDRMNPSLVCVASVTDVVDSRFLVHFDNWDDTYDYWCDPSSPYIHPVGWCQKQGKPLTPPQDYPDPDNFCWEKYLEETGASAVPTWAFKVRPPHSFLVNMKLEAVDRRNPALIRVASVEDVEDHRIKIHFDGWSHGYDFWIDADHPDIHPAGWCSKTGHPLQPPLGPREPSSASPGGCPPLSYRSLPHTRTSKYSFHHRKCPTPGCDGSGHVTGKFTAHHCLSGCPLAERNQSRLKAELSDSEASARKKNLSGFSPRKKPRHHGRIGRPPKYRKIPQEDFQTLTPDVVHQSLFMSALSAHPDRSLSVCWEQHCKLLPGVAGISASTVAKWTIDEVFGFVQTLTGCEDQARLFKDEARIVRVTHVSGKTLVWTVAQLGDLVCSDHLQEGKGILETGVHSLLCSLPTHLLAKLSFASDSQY
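L3MBTL1 50 nM + b-AHA-H3(1-15)K9me1 75 nM, 30 min RT; compound added, 30 min RT; streptavidin donor/Ni-chelate acceptor beads 10 ug/mL each final, 30 min RT dark; AlphaScreen read.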
CtBP-E1A blk – blocks the CtBP interaction with E1A | AlphaScreen GST-E1A/His-CtBP binding, 1536-well; stronger effect = lower value | activity change, % (concentration not given with the values) | hit rate 0.49% among 340,000; in the data active means activity change below about -65%; inconclusive means mostly about -30% to -63%
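In 5 uL wells, 23 nL compound meets equimolar GST-E1A and His-CtBP (5X stock 125 nM each) for 2 h, 37 °C. Beads (5X, 50 ug/mL) then 1 h, 37 °C, dark.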
Eya2 inh – Eya2 (human) phosphatase inhibition; O00167; recombinant Eya2, OMFP fluorescence dephosphorylation (OMFP is methylfluorescein phosphate); Potency, µM (highest dose often 76.9 µM), actives largely listed as inhibitors; hit rate 0.006% among 330,000; AID 488837
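Eya2 (0.2 uM) preincubated 10 min at ambient with compound, then OMFP substrate added at 50 uM; 10 min reaction in 50 mM HEPES pH 7.5, 50 mM NaCl, 5 uM MgCl2, 0.05% BSA, 1 mM DTT. Fluorescence read at Ex 485/Em 525 nm.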
USP2a block – inhibitors of human ubiquitin-specific protease USP2a. O75604. USP2 core, Ub-CHOP2 coupled fluorogenic reporter, 485/531. Potency, µM (doses to about 38.3 µM), most hits filed as inhibitors. hit rate 0.01% among 330,000. AID 463254
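Cell-free coupled assay: 10nM USP2 core preincubated 30min RT with compound in Tris-HCl pH 8.0/CaCl2/CHAPS buffer, then 25nM Ub-CHOP2 and 25nM reporter substrate; fluorescence (Ex 485/Em 531) read after 60min RT, normalized to NEM inhibition, concentration-response curves fitted.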
uPA generation – cell surface uPA generation inhibition; cell surface uPA generation assay, qHTS; Potency, µM (series often up to 38.3 µM), hits mostly inhibitors; hit rate 0.31% among 330,000; AID 540303; active means well fitted inhibition curve with a large enough effect; inconclusive means small, poorly fitted or top-dose-only effect; inactive means no such curve, though single readings can be large or run the other way; tested in mouse RAW 264.7 cells; further: nearly all actives have a fitted effect of over 55% in size
Six1-Eya2 inh – Six1/Eya2 interaction inhibition; AlphaScreen GST-Six1/His-Eya2 binding, biochemical; stronger effect = lower value; activity change, % (concentration not given with the values); hit rate 0.56% among 360,000; AID 651725; in the data active means activity change below about -65%; inconclusive means mostly about -30% to -63%
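Homogeneous AlphaScreen proximity assay pairing GST-Six1 with His-tagged Eya2 (added as 5X mix: 250 nM and 500 nM) in 50 mM Tris pH 8.0, 300 mM NaCl, 1 mM TCEP. Glutathione donor and nickel acceptor beads; 1 h, 37 °C, dark.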
Each line names hits and unclear results; the compound was inactive in the other large screens. Unless noted, the call rests on the fitted dose curve; in most records, active means well fitted curve in the direction sought with a large enough effect; inconclusive means small, poorly fitted or top-dose-only effect, or another doubt; inactive means no such curve, though single readings can be large; an effect the other way counts as inactive or inconclusive.

COc1cc(Br)c(Br)cc1N	L3MBTL1 block 3.5µM (no result: CtBP-E1A blk)
CN(CC(=O)Nc1cccc(F)c1)C(=O)c1ccc(N2C(=O)c3ccccc3C2=O)cc1	none
C/C(=N\NC(=O)c1cccc(N/N=C(\C)c2cc(O)ccc2O)c1)c1cc(O)ccc1O	L3MBTL1 block 28.2µM, CtBP-E1A blk inconclusive, Six1-Eya2 inh inconclusive
O=C(/C(=C\c1ccccc1)c1nc2ccccc2[nH]1)c1ccc(Cl)cc1	none
O=C(CN1C(=O)NC2(CCCC2)C1=O)Nc1cccc(Cl)c1	none (no result: L3MBTL1 block)
Cn1ncc([N+](=O)[O-])c1C(=O)NC1CCCCC1	none (no result: L3MBTL1 block, CtBP-E1A blk)
Nc1ccc2c(c1)C/C(=C/c1ccco1)C2=O	L3MBTL1 block 28µM
CC(=NNC(=O)c1ccncc1)c1ccc2ccccc2c1O	CtBP-E1A blk inconclusive, Six1-Eya2 inh inconclusive (no result: L3MBTL1 block, Eya2 inh, USP2a block)
Cc1ccc(-c2csc3ncn(CC#N)c(=O)c23)cc1	none
Cc1c(CCC(=O)NCC(=O)O)c(=O)oc2cc3occ(-c4ccccc4)c3cc12	Six1-Eya2 inh inconclusive (no result: L3MBTL1 block)
Cc1ccccc1NC(=S)c1nc2ccccc2[nH]1	L3MBTL1 block inconclusive, CtBP-E1A blk -84, Six1-Eya2 inh -90
Cc1ccc2nc(CSc3nnc(Nc4ccccc4F)s3)cc(=O)n2c1	none
O=c1[nH]c(=O)c2nnc(N/N=C/c3ccccc3F)nc2[nH]1	CtBP-E1A blk inconclusive (no result: L3MBTL1 block)
O=C(NC(=S)Nc1ccccc1N1CCCC1)c1ccc([N+](=O)[O-])cc1	L3MBTL1 block 7.1µM, Six1-Eya2 inh inconclusive
O=[N+]([O-])c1cc([N+](=O)[O-])c2cccnc2c1Oc1ccccc1O	L3MBTL1 block inconclusive, CtBP-E1A blk inconclusive, Six1-Eya2 inh -65
Oc1ccc(N=Cc2ccc(O)c(O)c2)cc1	L3MBTL1 block 8.9µM, Six1-Eya2 inh inconclusive
O=c1[nH]c(=O)c2nnc(N/N=C\c3ccc(O)cc3)nc2[nH]1	CtBP-E1A blk -65.2, Six1-Eya2 inh -75.4 (no result: L3MBTL1 block)
S=C(Nc1ccc(Cl)cc1)c1nc2ccccc2[nH]1	L3MBTL1 block inconclusive, CtBP-E1A blk inconclusive, Six1-Eya2 inh -73
COc1cccc(NC(=O)CCC(=O)Nc2cc(OC)c(NC(=O)c3cccs3)cc2OC)c1	CtBP-E1A blk -82, Six1-Eya2 inh -69 (no result: L3MBTL1 block)
Cc1ccc(NC(=O)CSc2nnc(-c3ccco3)c(-c3ccco3)n2)cc1	L3MBTL1 block 20µM, Six1-Eya2 inh inconclusive
CN(C)CCCNC(=O)c1ccc(-c2cc(O)c3ncccc3c2)cc1	L3MBTL1 block 20µM, uPA generation inconclusive (no result: CtBP-E1A blk, Six1-Eya2 inh)
CC(=NNC(=O)c1ccncc1)c1ccc(O)cc1O	CtBP-E1A blk -75.8, Six1-Eya2 inh inconclusive (no result: L3MBTL1 block, Eya2 inh, USP2a block)
Cc1cc(C)c(S(=O)(=O)N2CCN(C(=O)CN3C(=O)NC4(CCCC4)C3=O)CC2)c(C)c1	none (no result: L3MBTL1 block)
O=C1c2ccccc2C(=O)c2c1ccc(O)c2O	CtBP-E1A blk inconclusive, Six1-Eya2 inh -65 (no result: L3MBTL1 block, Eya2 inh, USP2a block)
COc1ccccc1N1C(=O)CC(Nc2ccc(N3CCOCC3)cc2)C1=O (centres undefined)	none
O=C(O)c1ccc(N2C(=O)c3cccc4c(C(=O)O)ccc(c34)C2=O)cc1	L3MBTL1 block 3.5µM
COc1cccc(NC(=O)CCc2c(C)nc3nc(CNC(=O)c4cccc(F)c4)nn3c2C)c1	CtBP-E1A blk -76, Six1-Eya2 inh inconclusive (no result: L3MBTL1 block)
O=C(O)c1ccc(NS(=O)(=O)c2cccc(S(=O)(=O)c3ccc(Cl)c(Cl)c3)c2)cc1	none (no result: L3MBTL1 block)
Cc1oc2c(C)c3oc(=O)c(CCC(=O)O)c(C)c3cc2c1-c1ccccc1	Eya2 inh inconclusive (no result: L3MBTL1 block, CtBP-E1A blk)
O=C(CSc1nc(-c2ccccc2)nc2ccccc12)Nc1cccc(C(=O)O)c1	Six1-Eya2 inh inconclusive
CCCC(NC(=O)CCc1c(C)c2cc3c(-c4ccccc4)coc3cc2oc1=O)C(=O)O (centres undefined)	CtBP-E1A blk -67.8 (no result: L3MBTL1 block)
Cc1cc(O)ccc1C1(c2ccc(O)cc2C)OC(=O)c2ccccc21	none
CN(CC(=O)Nc1cccc(F)c1)C(=O)c1cccc(-n2cccc2)c1	L3MBTL1 block 7.1µM, Six1-Eya2 inh inconclusive
O=C(O)CN(CC(=O)O)CC(=O)O	CtBP-E1A blk -96, Six1-Eya2 inh -73 (no result: L3MBTL1 block, Eya2 inh, USP2a block)
Nc1ccc(N2CCN(c3ccc(F)cc3)CC2)cc1	none
O=C(NC(=S)Nc1ccccc1N1CCOCC1)c1ccc([N+](=O)[O-])cc1	none
CCN(CC)S(=O)(=O)c1ccc(N2CCOCC2)c(NC(=O)c2cccc3c(=O)c(C)c(-c4ccccc4)oc23)c1	uPA generation 4.5µM (no result: L3MBTL1 block, CtBP-E1A blk, Eya2 inh, USP2a block)
